Read-out in assay [1]: NAD(P)H dehydrogenase [quinone] 1 (NQO1), NQO1 (gene 1728)
Put plainly: LTEA_HepaRG_NQO1: Life Technologies and Expression Analysis (LTEA) Assay for NAD(P)H dehydrogenase [quinone] 1 (NQO1) using HepaRG (AID 2283526). To be noted: mRNA level, 48 h; actives raise or lower the signal. A digest of the protocol:
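Differentiated HepaRG cells, plated 48 h and then switched to serum-free induction medium, were exposed in duplicate for 48 h to 8-point half-log concentrations up to 100 uM in 0.5% DMSO. mRNA measured by qRT-PCR, normalized to ACTB, GAPDH, POLR2A; bidirectional fit versus DMSO.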

Read-out in assay [2]: Nuclear factor erythroid 2-related factor 2 (Homo sapiens) (UniProt Q16236)
In words: LTEA_HepaRG_NFE2L2: Life Technologies and Expression Analysis (LTEA) Assay for Nuclear factor erythroid 2-related factor 2 (NFE2L2) Transcription Factor using HepaRG (AID 2283527).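 On outcome: TaqMan qRT-PCR transcript level normalised to ACTB GAPDH and POLR2A housekeeping genes.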 To be noted: mRNA level, 48 h; actives raise or lower the signal. A digest of the protocol: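 Transcript level of NFE2L2 is the read-out, measured by microfluidic TaqMan qRT-PCR and normalized to three housekeeping genes. Human HepaRG cultures received test chemical for 48 h at up to 100 uM in half-log steps. Gain or loss of signal is fitted relative to 0.5% DMSO.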

Read-out in assay [3]: succinate dehydrogenase complex iron sulfur subunit B (SDHB), SDHB (gene 6390)
Put plainly: LTEA_HepaRG_SDHB: Life Technologies and Expression Analysis (LTEA) Assay for succinate dehydrogenase complex iron sulfur subunit B (SDHB) using HepaRG (AID 2283528). Conditions: mRNA level, 48 h; actives raise or lower the signal. In outline:
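HepaRG, 48 h exposure, 8-pt half-log series from 100 uM in 0.5% DMSO, duplicates. Readout: SDHB mRNA by Fluidigm qRT-PCR vs housekeeping genes; bidirectional fit relative to DMSO.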

Read-out in assay [4]: Signal transducer and activator of transcription 3 (Homo sapiens) (UniProt P40763)
Put plainly: LTEA_HepaRG_STAT3: Life Technologies and Expression Analysis (LTEA) Assay for Signal transducer and activator of transcription (STAT3) using HepaRG (AID 2283529). To be noted: mRNA level, 48 h; actives raise or lower the signal. A digest of the protocol: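 Read-out is STAT3 mRNA level by qRT-PCR, normalized to three housekeeping genes, in human HepaRG liver cells treated for 48 h. Concentrations ran from 100 uM downward in half-log steps; curves were fitted for gain or loss relative to 0.5% DMSO.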

Read-out in assay [5]: solute carrier (SLCO1B1), SLCO1B1 (gene 10599)
Put plainly: LTEA_HepaRG_SLCO1B1: Life Technologies and Expression Analysis (LTEA) Assay for solute carrier (SLCO1B1) using HepaRG (AID 2283530). Conditions: mRNA level, 48 h; actives raise or lower the signal. In outline: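 Human HepaRG cultures treated for 48 h with an eight-concentration half-log series topping at 100 uM; SLCO1B1 measured by qRT-PCR and fitted bidirectionally relative to DMSO.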

Read-out in assay [6]: sulfotransferase 2A1 (SULT2A1), SULT2A1 (gene 6822)
In words: LTEA_HepaRG_SULT2A1: Life Technologies and Expression Analysis (LTEA) Assay for sulfotransferase 2A1 (SULT2A1) using HepaRG (AID 2283531). Conditions: mRNA level, 48 h; actives raise or lower the signal. In outline: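 Gene-expression endpoint in a human liver cell line: SULT2A1 mRNA change after 48 h chemical treatment, curves fitted in both directions relative to 0.5% DMSO vehicle. Concentrations spanned eight half-log steps from 100 uM.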

Read-out in assay [7]: Transforming Growth Factor (TGFA), TGFA (gene 7039)
Put plainly: LTEA_HepaRG_TGFA: Life Technologies and Expression Analysis (LTEA) Assay for Transforming Growth Factor (TGFA) using HepaRG (AID 2283532). To be noted: mRNA level, 48 h; actives raise or lower the signal. In outline: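 HepaRG (human liver line), 48 h exposure, 8 conc. half-log down from 100 uM, 0.5% DMSO vehicle, duplicates; serum-free induction medium. TGFA mRNA by TaqMan qRT-PCR, ACTB/GAPDH/POLR2A normalization; gain/loss fit vs DMSO.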

Read-out in assay [8]: Transforming Growth Factor (TGFB1), TGFB1 (gene 7040)
Put plainly: LTEA_HepaRG_TGFB1: Life Technologies and Expression Analysis (LTEA) Assay for Transforming Growth Factor (TGFB1) Transporter using HepaRG (AID 2283533). To be noted: mRNA level, 48 h; actives raise or lower the signal. In outline:
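Eight-point concentration-response (max 100 uM, half-log) in HepaRG under serum-free induction conditions, 48 h. TGFB1 mRNA by qRT-PCR, housekeeping-normalized.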

Read-out in a further assay: TIMP1, TIMP1 (gene 7076)
In words: LTEA_HepaRG_TIMP1: Life Technologies and Expression Analysis (LTEA) Assay for TIMP1 using HepaRG (AID 2283534).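 Further: TaqMan qRT-PCR signal normalized to ACTB GAPDH and POLR2A housekeeping genes.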 To be noted: mRNA level, 48 h; actives raise or lower the signal. A digest of the protocol: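 TIMP1 induction or repression in HepaRG cells after 48 h chemical exposure (eight concentrations, highest 100 uM), assessed by normalized qRT-PCR with bidirectional fitting to DMSO controls.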

Read-out in assay [9]: Tumor necrosis factor receptor 1 (TNFRSF1A), TNFRSF1A (gene 7132)
In words: LTEA_HepaRG_TNFRSF1A: Life Technologies and Expression Analysis (LTEA) Assay for Tumor necrosis factor receptor 1 (TNFRSF1A) using HepaRG (AID 2283535). To be noted: mRNA level, 48 h; actives raise or lower the signal. In outline:
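Assay uses 48 h chemical treatment of differentiated HepaRG monolayers, tested in duplicate at eight concentrations from 100 uM downward in 0.5% DMSO. mRNA is normalized to ACTB, GAPDH and POLR2A, with induction or suppression fitted relative to vehicle.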

Read-out in assay [10]: Thyroid Hormone Responsive (THRSP), THRSP (gene 7069)
In words: LTEA_HepaRG_THRSP: Life Technologies and Expression Analysis (LTEA) Assay for Thyroid Hormone Responsive (THRSP) using HepaRG (AID 2283536). To be noted: mRNA level, 48 h; actives raise or lower the signal. In outline: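 mRNA induction or loss relative to 0.5% DMSO vehicle was fitted bidirectionally across an eight-point curve whose highest exposure was 100 uM. Human HepaRG liver cells received chemicals in duplicate over 48 h before RNA extraction.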

Read-out in assay [11]: UDP glucuronosyltransferase (UGT1A1), UGT1A1 (gene 54658)
Put plainly: LTEA_HepaRG_UGT1A1: Life Technologies and Expression Analysis (LTEA) Assay for UDP glucuronosyltransferase (UGT1A1) using HepaRG (AID 2283538). Conditions: mRNA level, 48 h; actives raise or lower the signal. In outline:
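Differentiated human HepaRG cells in serum-free induction medium were exposed in duplicate for 48 h to eight half-log concentrations up to 100 uM in 0.5% DMSO. UGT1A1 mRNA was quantified by TaqMan qRT-PCR, normalized to ACTB, GAPDH and POLR2A, and fitted bidirectionally against DMSO.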

Read-out in assay [12]: UDP glucuronosyltransferase (UGT1A6), UGT1A6 (gene 54578)
In words: LTEA_HepaRG_UGT1A6: Life Technologies and Expression Analysis (LTEA) Assay for UDP glucuronosyltransferase (UGT1A6) using HepaRG (AID 2283539). Conditions: mRNA level, 48 h; actives raise or lower the signal. A digest of the protocol:
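Measures mRNA change in HepaRG hepatic cells exposed 48 h to chemicals (eight-point, maximum 100 uM, 0.5% DMSO vehicle) in serum-free induction medium. Expression normalized to endogenous controls; DMSO served as negative control and baseline.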

Read-out in assay [13]: X-box binding protein 1 (XBP1), XBP1 (gene 7494)
In words: LTEA_HepaRG_XBP1: Life Technologies and Expression Analysis (LTEA) Assay for X-box binding protein 1 (XBP1) using HepaRG (AID 2283540). Conditions: mRNA level, 48 h; actives raise or lower the signal. A digest of the protocol:
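Eight concentrations (half-log, highest 100 uM, 0.5% DMSO) tested in duplicate on HepaRG cells over 48 h in serum-free induction medium; qRT-PCR of XBP1 normalised to ACTB, GAPDH, POLR2A.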

Assay [14] is described as follows: LTEA_HepaRG_LDH_cytotoxicity: Cytotoxicity Assessment in the Life Technologies and Expression Analysis (LTEA) Assay (AID 2283563; active means hit-call score of the fitted dose curve at least 0.9, where 1 is the maximum;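 on AC50: LDH activity released into spent culture medium as a marker of cell death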). In outline: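 Spent-medium LDH after 48 h chemical exposure of HepaRG cells in serum-free induction medium; eight concentrations, half-log dilutions from 100 uM, duplicate wells, fitted upward relative to 0.5% DMSO.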
Assay [15] in a line: ATG_XTT_Cytotoxicity: Cytotoxicity Assessment in the Attagene TRANS-FACTORIAL HepG2 Assay (AID 2283584; active means hit-call score of the fitted dose curve at least 0.9, where 1 is the maximum). In outline: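 24 h chemical exposure of reporter-transfected HepG2; XTT signal loss vs DMSO indicates cytotoxicity.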
The nature of assay [16]: TOX21_p53_BLA_p2_viability: Viability Assessment in the Tox21 HCT-116 p53 Agonism Beta-lactamase Assay, Phase 2 (AID 2283591; active means hit-call score of the fitted dose curve at least 0.9, where 1 is the maximum;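 further: compound exposure lasted 16 h at 37 °C; actives lower the ATP signal meaning cytotoxicity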). A digest of the protocol:
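Cytotoxicity readout: CellTiter-Glo ATP luminescence, 30 min at room temperature, after the beta-lactamase read. Cells were HCT116 exposed 16 h at 37C to compounds pin-transferred at 217-fold dilution from DMSO stocks.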

In assay [17] the target is Cellular tumor antigen p53 (Homo sapiens) (UniProt P04637). In words: TOX21_p53_BLA_p2_ratio: Tox21 HCT-116 p53 Agonism Beta-lactamase Assay, Ratio, Phase 2 (AID 2283592; active means hit-call score of the fitted dose curve at least 0.9, where 1 is the maximum). In outline: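 Human colon HCT116 cells with an inducible p53 beta-lactamase reporter are exposed to test chemicals for 16 h at 37C. Reporter induction is read as the 460/530 nm emission ratio after CCF4-AM loading, normalized to DMSO.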

The source of these data is PubChem BioAssay (EPA / NIEHS).

What is called AC50 is the concentration at which the activity in the assay is half-maximal.

“And” between values parts separate entries of the source, which are not always exact repeats. Identical values can stand only once. Inconclusive results are not listed. The source made the active and inactive calls. How the source made its calls, unless noted: active means hit-call score of the fitted dose curve at least 0.9, where 1 is the maximum; inactive means score below 0.9.

Signal transducer and activator of transcription 3 (Homo sapiens), sequence (P40763 whole entry, looked up): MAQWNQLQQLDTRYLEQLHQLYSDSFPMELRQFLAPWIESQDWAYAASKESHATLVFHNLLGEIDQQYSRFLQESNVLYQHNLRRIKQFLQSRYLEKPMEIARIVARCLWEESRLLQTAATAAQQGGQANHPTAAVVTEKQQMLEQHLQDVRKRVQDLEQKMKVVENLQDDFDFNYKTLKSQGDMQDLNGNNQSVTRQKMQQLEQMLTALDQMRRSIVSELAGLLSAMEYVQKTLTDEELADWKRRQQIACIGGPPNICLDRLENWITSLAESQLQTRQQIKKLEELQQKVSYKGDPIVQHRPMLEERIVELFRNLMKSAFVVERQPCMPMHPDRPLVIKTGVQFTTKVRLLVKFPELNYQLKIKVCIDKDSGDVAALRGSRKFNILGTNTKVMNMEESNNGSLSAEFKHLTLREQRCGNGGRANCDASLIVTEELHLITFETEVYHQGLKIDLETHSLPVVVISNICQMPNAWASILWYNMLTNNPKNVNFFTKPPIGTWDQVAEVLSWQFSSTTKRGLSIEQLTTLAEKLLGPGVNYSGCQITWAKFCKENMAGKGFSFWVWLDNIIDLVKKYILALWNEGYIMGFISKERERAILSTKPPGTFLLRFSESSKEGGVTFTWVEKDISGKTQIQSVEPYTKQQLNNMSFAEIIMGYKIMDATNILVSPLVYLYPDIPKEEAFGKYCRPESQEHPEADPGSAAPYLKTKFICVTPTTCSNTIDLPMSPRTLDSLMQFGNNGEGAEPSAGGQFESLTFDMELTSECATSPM
Cellular tumor antigen p53 (Homo sapiens), sequence (P04637 whole entry, looked up): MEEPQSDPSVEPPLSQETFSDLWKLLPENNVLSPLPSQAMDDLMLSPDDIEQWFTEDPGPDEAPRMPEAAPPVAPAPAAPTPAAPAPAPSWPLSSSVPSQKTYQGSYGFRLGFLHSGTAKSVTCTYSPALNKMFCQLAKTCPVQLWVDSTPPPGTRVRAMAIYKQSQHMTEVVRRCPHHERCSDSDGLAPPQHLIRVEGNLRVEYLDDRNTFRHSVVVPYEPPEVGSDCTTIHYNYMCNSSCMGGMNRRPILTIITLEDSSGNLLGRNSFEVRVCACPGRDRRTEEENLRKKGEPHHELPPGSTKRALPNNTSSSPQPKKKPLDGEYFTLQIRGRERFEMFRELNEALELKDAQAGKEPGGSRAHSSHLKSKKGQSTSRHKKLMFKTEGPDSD
Nuclear factor erythroid 2-related factor 2 (Homo sapiens), sequence (Q16236 whole entry, looked up): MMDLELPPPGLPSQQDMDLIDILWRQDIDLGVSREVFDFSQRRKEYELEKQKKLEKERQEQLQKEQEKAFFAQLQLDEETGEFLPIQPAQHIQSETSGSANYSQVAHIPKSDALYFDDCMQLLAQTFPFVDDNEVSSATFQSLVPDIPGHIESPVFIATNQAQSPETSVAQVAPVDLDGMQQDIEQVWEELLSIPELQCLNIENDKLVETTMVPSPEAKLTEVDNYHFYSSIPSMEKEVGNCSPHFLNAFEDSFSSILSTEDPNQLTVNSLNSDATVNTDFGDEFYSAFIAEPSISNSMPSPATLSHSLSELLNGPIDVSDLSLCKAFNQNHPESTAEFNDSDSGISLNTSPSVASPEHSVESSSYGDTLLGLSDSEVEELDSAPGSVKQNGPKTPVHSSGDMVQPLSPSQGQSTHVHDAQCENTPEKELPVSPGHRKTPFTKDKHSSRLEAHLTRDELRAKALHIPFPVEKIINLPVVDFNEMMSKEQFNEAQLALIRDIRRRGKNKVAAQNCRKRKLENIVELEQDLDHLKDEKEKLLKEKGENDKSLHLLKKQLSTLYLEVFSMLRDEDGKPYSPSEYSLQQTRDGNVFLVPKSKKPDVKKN

Consider `Clc1ccc(C(c2ccccc2Cl)C(Cl)(Cl)Cl)cc1` (stereo not given), for which the call in [1], in [2], in [3], in [4], in [5] and in assay [6] was inactive. Besides, the outcome in [7] is “inactive”; in assay [8] it was “inactive”; with TIMP1, TIMP1 (gene 7076), “inactive”; in assay [9], “inactive”; in assay [12], “inactive”; in assay [13], “inactive”. Moreover, the call in [15] was inactive. Moreover, the AC50 in [10] is 55.8 µM (active); in assay [11] it was 0.818 µM (active); in assay [14] it was 77.5 µM (active); in [16] it was 32.5 µM (active) and 55.2 µM (active); in assay [17] it was 47.2 µM (active) and 74.1 µM (active).

For `CCOP(=S)(OCC)SCSC(C)(C)C`, the compound was classed as inactive in assay [1], in [2], in assay [3], in assay [4], in assay [5] and in [7]. For the same compound, the outcome in assay [8] was “inactive”; with TIMP1, TIMP1 (gene 7076) it was “inactive”; in assay [9], “inactive”; in assay [10], “inactive”; in [11], “inactive”; in [12], “inactive”. Also, the call in assay [13], in assay [14], in [15], in assay [16] and in assay [17] was inactive. Also, the AC50 in [6] was 10.4 µM (active).

For the compound `CCCCCCOC(=O)c1ccccc1C(=O)OCCCCCC`, the compound was classed as inactive in assay [1], in [2], in assay [3], in assay [4], in assay [5] and in [6]. In addition, the outcome in assay [7] is “inactive”; in assay [8], “inactive”; with TIMP1, TIMP1 (gene 7076), “inactive”; in [9], “inactive”; in [10], “inactive”; in assay [12] it was “inactive”. The result in [13], in [14] and in assay [15] was inactive. In addition, the AC50 in assay [11] was 62 µM (active).

Regarding `ClC1=C(Cl)[C@]2(Cl)[C@@H]3[C@@H]4C[C@@H]([C@H]5O[C@@H]45)[C@@H]3[C@@]1(Cl)C2(Cl)Cl`, the result in [1], in [3], in assay [5], in [6], in assay [7] and in assay [8] was inactive. Further, the outcome with TIMP1, TIMP1 (gene 7076) is “inactive”; in assay [9] it was “inactive”; in assay [12], “inactive”; in [14] it was “inactive”; in assay [15], “inactive”; in assay [16], “inactive”. The result in assay [17] was inactive. For the same compound, the AC50 in [2] was 0.0292 µM (active); in assay [4], 0.0319 µM (active); in assay [10] it was 50 µM (active); in assay [11], 1.65 µM (active); in assay [13] it was 0.0249 µM (active).
